target: PEX11G; test: pooled miR-30 sensor sort-seq; sequence = guide strand; settings: shRNA
Also: reference of the scale not given here.

Sequence	sensor-assay potency score (higher = more potent)
TTGCTTAGTGTAGACAAACATG	-1.38
TAGTGTAGACAAACATGGCCAG	-0.684
TTGGGTGGACACCACCAACAGA	-1.13
TTCCCTAGGACGGAGACACAGC	-1.05

target: PFKFB4; test: as above; settings: shRNA

Sequence	sensor-assay potency score (higher = more potent)
TTAAAGATGGTCGCTCTCCGTT	-0.54
TTTTGGTCACTGATGAACTGGG	-0.438
TAGGTCTTGACCACGTCCCGGC	-0.311
TTCACTGTGAGAGCAGGCCTGA	-0.707
TTGATATAGGACAGGTCCCTAT	-1.32
TTTCACACTTCACAAAGCCAAC	-1.28
TTTGTAGGTCTTGACCACGTCC	-0.178
TATCGAGTCAGCTTCTTGGAGA	-0.636
TAGACTCTTGGCAAACTCCCTG	0.333
TTTCCTTTCACATTGTAGGGTT	0.667
TCAAGTGACTCTTAGCAGCAGG	-0.462
TCATCTAGCGACTCGTAGGAGT	-0.615

target: PGBD3; test: as above; settings: shRNA

Sequence	sensor-assay potency score (higher = more potent)
TTTGGTGGTGCTGTAACTCTAC	0.653
TTGTGTTCTTATGACATTCAGC	-0.605
TAAAGCTACATCTGATTCCAGT	-0.329
TTTGGAACAAATTTCATGCATC	-0.293
TTCATCAGGAGAGTCATCTTTA	0.38
AACTTTGTCAATGTGATCCTTT	0.355
TAAACGTAGATGGAACTTCATC	-1.36
TTCATTTGGAACAAATTTCATG	-0.714
TACGCTTCTGAGGTCTTCCTTT	-0.455
TTTTCTTTAAAGCTACATCTGA	-0.486
TTTCTTTAAAGCTACATCTGAT	-0.534
TGCATTGTCAGCAACATGCAAA	-1.12

target: PGD; test: as above; settings: shRNA

Sequence	sensor-assay potency score (higher = more potent)
TTTCTTATCACCATCAAACTGG	-0.51
TTGAGGTCTCGGCACCGTCTTG	-1.68
TAGGAATACACTTCTAATGATG	-1.08
TTCAGAGATGATAAGCACCGAG	-0.0452
TTGAGCGTAAGAGATGATCTTG	0.0723
TTGGTGTGGATAAACTGCCCTG	-0.35
TTTCCTAGGAATACACTTCTAA	0.166
TCAACTTTGGAGACAGTCCTAT	-0.343
TGACTTAAAGAAGTCGTCCAGT	-0.436
TAGGAGGTTCTGAAGTTCCGGG	-0.239
